Data on seven compounds can be found in PubChem BioAssay (EPA / NIEHS).

Assay [1] deals with cAMP-dependent protein kinase catalytic subunit alpha (Homo sapiens) (UniProt P17612). In words: NVS_ENZ_hPKA: NovaScreen (NVS) Enzymatic Assay for human Protein Kinase A (PKA) (AID 2283192). The method, boiled down:
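Cell-free kinase activity read by fluorescence after mobility-shift separation of substrate and product, 1 h post-dosing. Single-concentration duplicate screen (25 uM) preceded singleton concentration series (top 50 uM); loss of signal versus DMSO.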

For assay [2], the target named is human Protein Tyrosine Phosphatase Non-receptor Type 1 (PTPN1), PTPN1 (gene 5770) (UniProt P18031). The assay is described as follows: NVS_ENZ_hPTPN1: NovaScreen (NVS) Enzymatic Assay for human Protein Tyrosine Phosphatase Non-receptor Type 1 (PTPN1) (AID 2283201). The method in brief: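 Chemicals were first tested in duplicate at 25 uM, and those passing threshold went on to singleton concentration series topping at 50 uM. Recombinant enzyme, specific substrate, product separated by mobility shift, fluorescence read at 1.33 h; activity loss relative to DMSO.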

For assay [3], the target named is Tyrosine-protein phosphatase non-receptor type 11 (Homo sapiens) (UniProt Q06124). In words: NVS_ENZ_hPTPN11: NovaScreen (NVS) Enzymatic Assay for human Protein Tyrosine Phosphatase Non-receptor Type 11 (PTPN11) (AID 2283202). The method in brief: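 Compounds first tested in duplicate at 25 uM; those reaching ~30% inhibition rerun in singleton concentration-response, top 50 uM. Phosphatase activity measured after 0.5 h by fluorescence with mobility-shift separation, relative to DMSO.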
Sequence of Tyrosine-protein phosphatase non-receptor type 11 (Homo sapiens) (Q06124 whole entry, looked up): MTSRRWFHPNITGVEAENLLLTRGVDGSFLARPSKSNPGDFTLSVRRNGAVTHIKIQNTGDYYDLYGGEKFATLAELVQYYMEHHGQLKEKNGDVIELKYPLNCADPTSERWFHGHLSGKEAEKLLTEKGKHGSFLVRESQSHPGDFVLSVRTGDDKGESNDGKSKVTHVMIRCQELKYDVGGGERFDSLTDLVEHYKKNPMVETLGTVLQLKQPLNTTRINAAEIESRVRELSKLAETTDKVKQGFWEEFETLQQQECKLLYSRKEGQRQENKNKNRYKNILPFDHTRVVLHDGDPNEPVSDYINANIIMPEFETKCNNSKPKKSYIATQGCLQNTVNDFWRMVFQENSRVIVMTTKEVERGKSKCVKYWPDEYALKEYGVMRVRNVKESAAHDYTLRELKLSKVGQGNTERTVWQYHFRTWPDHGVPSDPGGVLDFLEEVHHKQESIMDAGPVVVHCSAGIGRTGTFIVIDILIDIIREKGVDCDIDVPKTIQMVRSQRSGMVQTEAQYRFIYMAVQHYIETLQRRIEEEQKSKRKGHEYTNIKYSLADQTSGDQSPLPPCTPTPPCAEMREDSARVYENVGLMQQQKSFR

For assay [4], the target named is Tyrosine-protein phosphatase non-receptor type 12 (Homo sapiens) (UniProt Q05209). In words: NVS_ENZ_hPTPN12: NovaScreen (NVS) Enzymatic Assay for human Protein Tyrosine Phosphatase Non-receptor Type 12 (PTPN12) (AID 2283204). The method, boiled down: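 Single-concentration duplicates (25 uM) preceded singleton concentration-response up to 50 uM for chemicals passing threshold. Cell-free recombinant PTPN12 activity was read 1.33 h after dosing via fluorescence after mobility-shift separation; loss of signal versus DMSO.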
Sequence of Tyrosine-protein phosphatase non-receptor type 12 (Homo sapiens) (Q05209 whole entry, looked up): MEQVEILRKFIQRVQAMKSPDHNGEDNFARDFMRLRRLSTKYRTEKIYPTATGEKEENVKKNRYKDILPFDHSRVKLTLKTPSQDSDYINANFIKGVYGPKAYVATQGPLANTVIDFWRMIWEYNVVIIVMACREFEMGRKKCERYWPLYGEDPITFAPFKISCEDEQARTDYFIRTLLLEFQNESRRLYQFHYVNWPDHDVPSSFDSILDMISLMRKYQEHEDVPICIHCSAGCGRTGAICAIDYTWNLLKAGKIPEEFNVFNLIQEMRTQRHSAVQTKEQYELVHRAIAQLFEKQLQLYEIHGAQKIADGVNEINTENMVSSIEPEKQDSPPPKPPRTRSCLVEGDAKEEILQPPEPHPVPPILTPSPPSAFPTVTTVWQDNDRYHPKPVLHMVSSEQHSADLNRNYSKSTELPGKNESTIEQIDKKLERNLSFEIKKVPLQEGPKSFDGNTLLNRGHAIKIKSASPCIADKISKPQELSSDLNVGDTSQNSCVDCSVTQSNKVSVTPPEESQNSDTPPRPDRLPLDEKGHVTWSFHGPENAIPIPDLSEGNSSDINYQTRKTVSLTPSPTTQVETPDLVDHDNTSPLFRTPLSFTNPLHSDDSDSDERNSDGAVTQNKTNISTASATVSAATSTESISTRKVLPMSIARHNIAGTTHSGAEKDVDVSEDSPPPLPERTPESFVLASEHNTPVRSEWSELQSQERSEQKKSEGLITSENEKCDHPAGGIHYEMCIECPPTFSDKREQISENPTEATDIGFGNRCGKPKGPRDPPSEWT

The target in assay [5] is Tyrosine-protein phosphatase non-receptor type 13 (Homo sapiens) (UniProt Q12923). The assay is described as follows: NVS_ENZ_hPTPN13: NovaScreen (NVS) Enzymatic Assay for human Protein Tyrosine Phosphatase Non-receptor Type 13 (PTPN13) (AID 2283205). The method, boiled down:
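Screened first at a single 25 uM in duplicate; compounds passing the threshold (e.g. 30% inhibition) were rerun in concentration series, top 50 uM. Recombinant enzyme, fluorescent substrate, mobility-shift separation, 0.5 h read. Data fitted as inhibition relative to DMSO.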

The target in assay [6] is Tyrosine-protein phosphatase non-receptor type 14 (Homo sapiens) (UniProt Q15678). In words: NVS_ENZ_hPTPN14: NovaScreen (NVS) Enzymatic Assay for human Protein Tyrosine Phosphatase Non-receptor Type 14 (PTPN14) (AID 2283206). The method, boiled down: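 Fluorescent substrate turnover by recombinant human PTPN14 was measured 0.5 h after compound addition, with substrate and product separated by mobility shift. Single-point screening at 25 uM, then concentration-response up to 50 uM for chemicals meeting threshold (e.g., 30% inhibition).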

In assay [7] the target is human Protein Tyrosine Phosphatase Non-receptor Type 4 (PTPN4), PTPN4 (gene 5775) (UniProt P29074). In words: NVS_ENZ_hPTPN4: NovaScreen (NVS) Enzymatic Assay for human Protein Tyrosine Phosphatase Non-receptor Type 4 (PTPN4) (AID 2283208). The method, boiled down: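 Screened in duplicate at 25 uM, with hits then titrated to a top concentration of 50 uM. Recombinant Sf9-derived PTPN4 turnover was read by fluorescence with electrophoretic separation, 1.33 h after compound addition. DMSO served as baseline.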
Sequence of human Protein Tyrosine Phosphatase Non-receptor Type 4 (PTPN4), PTPN4 (gene 5775) (P29074 whole entry, looked up): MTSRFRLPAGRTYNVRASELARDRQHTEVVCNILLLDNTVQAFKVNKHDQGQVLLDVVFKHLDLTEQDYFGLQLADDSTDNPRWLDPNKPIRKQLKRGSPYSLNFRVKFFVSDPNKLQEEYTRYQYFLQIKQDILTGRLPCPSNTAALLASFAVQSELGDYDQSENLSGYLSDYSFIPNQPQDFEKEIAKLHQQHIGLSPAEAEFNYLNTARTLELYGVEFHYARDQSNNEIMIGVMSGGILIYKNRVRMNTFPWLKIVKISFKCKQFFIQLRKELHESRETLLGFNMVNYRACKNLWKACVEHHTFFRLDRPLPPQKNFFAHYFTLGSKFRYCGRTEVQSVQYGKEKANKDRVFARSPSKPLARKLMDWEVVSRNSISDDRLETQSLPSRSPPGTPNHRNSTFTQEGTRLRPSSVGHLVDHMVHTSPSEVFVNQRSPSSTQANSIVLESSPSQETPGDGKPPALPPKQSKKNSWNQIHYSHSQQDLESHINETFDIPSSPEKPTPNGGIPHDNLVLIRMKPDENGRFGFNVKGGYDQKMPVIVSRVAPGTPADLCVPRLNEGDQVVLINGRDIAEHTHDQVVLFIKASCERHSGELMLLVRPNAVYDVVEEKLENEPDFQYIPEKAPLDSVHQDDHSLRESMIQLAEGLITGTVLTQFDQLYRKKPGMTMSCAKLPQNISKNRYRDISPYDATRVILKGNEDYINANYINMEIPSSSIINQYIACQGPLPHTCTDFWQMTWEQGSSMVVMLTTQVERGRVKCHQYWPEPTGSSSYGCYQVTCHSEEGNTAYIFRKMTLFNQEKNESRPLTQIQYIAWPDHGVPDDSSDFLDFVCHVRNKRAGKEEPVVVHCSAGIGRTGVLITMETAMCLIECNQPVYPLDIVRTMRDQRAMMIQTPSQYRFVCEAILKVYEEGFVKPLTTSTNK

The target in assay [8] is human Protein Tyrosine Phosphatase Non-receptor Type 9 (PTPN9), PTPN9 (gene 5780) (UniProt P43378). In words: NVS_ENZ_hPTPN9: NovaScreen (NVS) Enzymatic Assay for human Protein Tyrosine Phosphatase Non-receptor Type 9 (PTPN9) (AID 2283209). The method in brief: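 Sf9-expressed enzyme in a cell-free assay, fluorescence read 1.33 h after dosing with mobility-shift separation of substrate and product. Tested at 25 uM in duplicate, then up to 50 uM; signal loss versus DMSO.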
Sequence of human Protein Tyrosine Phosphatase Non-receptor Type 9 (PTPN9), PTPN9 (gene 5780) (P43378 whole entry, looked up): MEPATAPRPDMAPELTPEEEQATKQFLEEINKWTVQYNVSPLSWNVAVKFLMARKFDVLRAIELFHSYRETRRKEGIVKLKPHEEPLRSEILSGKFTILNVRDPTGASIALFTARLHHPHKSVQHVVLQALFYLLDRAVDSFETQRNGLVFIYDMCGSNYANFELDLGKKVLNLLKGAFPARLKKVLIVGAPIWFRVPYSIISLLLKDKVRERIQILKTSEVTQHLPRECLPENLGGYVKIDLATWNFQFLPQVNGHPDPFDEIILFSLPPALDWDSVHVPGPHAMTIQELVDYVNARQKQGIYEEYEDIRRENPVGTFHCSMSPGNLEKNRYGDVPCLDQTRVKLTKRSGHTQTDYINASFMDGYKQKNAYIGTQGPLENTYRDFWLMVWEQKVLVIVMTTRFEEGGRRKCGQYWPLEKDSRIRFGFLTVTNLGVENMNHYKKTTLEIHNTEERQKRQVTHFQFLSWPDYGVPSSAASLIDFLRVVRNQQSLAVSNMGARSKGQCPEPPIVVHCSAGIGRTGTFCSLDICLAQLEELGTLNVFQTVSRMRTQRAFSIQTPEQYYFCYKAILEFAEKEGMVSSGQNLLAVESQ

For assay [9], the target named is human Protein Tyrosine Phosphatase Non-receptor Type 6 (PTPN6), PTPN6 (gene 5777) (UniProt P29350). The assay is described as follows: NVS_ENZ_hPTPN6: NovaScreen (NVS) Enzymatic Assay for human Protein Tyrosine Phosphatase Non-receptor Type 6 (PTPN6) (AID 2283210). The method, boiled down: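 Recombinant human PTPN6 from SF9 cells, enzyme activity followed by fluorescence after mobility-shift separation of substrate and product at 1.33 h. Chemicals first tested at a single 25 uM in duplicate, then confirmed across concentration series; loss of signal relative to DMSO.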
Sequence of human Protein Tyrosine Phosphatase Non-receptor Type 6 (PTPN6), PTPN6 (gene 5777) (P29350 whole entry, looked up): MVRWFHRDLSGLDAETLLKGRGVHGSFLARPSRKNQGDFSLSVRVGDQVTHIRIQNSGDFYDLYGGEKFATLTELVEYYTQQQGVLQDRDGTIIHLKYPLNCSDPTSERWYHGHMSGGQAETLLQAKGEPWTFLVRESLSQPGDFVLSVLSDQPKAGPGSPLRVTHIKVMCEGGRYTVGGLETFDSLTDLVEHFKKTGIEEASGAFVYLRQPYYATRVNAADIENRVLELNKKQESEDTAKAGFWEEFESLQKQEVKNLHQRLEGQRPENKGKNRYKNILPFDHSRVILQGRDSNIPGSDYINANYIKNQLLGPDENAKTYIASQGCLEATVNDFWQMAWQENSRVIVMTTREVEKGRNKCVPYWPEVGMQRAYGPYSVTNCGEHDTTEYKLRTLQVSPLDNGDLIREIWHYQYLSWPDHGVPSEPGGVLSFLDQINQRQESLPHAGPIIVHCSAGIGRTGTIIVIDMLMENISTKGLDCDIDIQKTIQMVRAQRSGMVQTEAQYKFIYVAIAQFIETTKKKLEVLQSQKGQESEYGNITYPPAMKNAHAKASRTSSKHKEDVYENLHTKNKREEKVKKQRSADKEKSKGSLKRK

Assay [10] addresses human Protein Tyrosine Phosphatase Receptor Type B (PTPRB), PTPRB (gene 5787) (UniProt P23467). In words: NVS_ENZ_hPTPRB: NovaScreen (NVS) Enzymatic Assay for human Protein Tyrosine Phosphatase Receptor Type B (PTPRB) (AID 2283211). The method in brief: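 Recombinant human PTPRB with a fluorescent substrate, product separated by electrophoretic mobility shift; read 1 h after dosing. Primary screen in duplicate at 25 uM; actives then retested in concentration series; loss of signal versus DMSO.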

The target of assay [11] is human Protein Tyrosine Phosphatase Receptor Type F (PTPRF), PTPRF (gene 5792) (UniProt P10586). In words: NVS_ENZ_hPTPRF: NovaScreen (NVS) Enzymatic Assay for human Protein Tyrosine Phosphatase Receptor Type F (PTPRF) (AID 2283213). The method, boiled down: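 Cell-free fluorescence enzyme assay with recombinant protein and substrate; product separated by electrophoretic mobility shift. Read 1 h after dosing, single 25 uM duplicate screen, then concentration-response up to 50 uM; loss of signal vs DMSO.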

The target of assay [12] is human Protein Tyrosine Phosphatase Receptor Type M (PTPRM), PTPRM (gene 5797) (UniProt P28827). The assay is described as follows: NVS_ENZ_hPTPRM: NovaScreen (NVS) Enzymatic Assay for human Protein Tyrosine Phosphatase Receptor Type M (PTPRM) (AID 2283215). The method, boiled down:
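Read-out is fluorescence after electrophoretic separation of substrate and product, taken 1.33 h post-dosing with recombinant enzyme. Compounds screened at 25 uM in duplicate, then concentration series for actives; activity as signal loss relative to DMSO.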

For assay [13], the target named is human Sirtuin 2 (SIRT2), SIRT2 (gene 22933) (UniProt Q8IXJ6). The assay is described as follows: NVS_ENZ_hSIRT2: NovaScreen (NVS) Enzymatic Assay for human Sirtuin 2 (SIRT2) (AID 2283217). The method in brief: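 Single-point duplicate screen at 25 uM, then concentration-response (max 50 uM) for chemicals passing threshold. Enzyme activity of recombinant human SIRT2 measured after 1 hr by fluorescence with mobility-shift separation of product; DMSO baseline.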

For assay [14], the target named is human Sirtuin 1 (SIRT1), SIRT1 (gene 23411) (UniProt Q96EB6). In words: NVS_ENZ_hSIRT1: NovaScreen (NVS) Enzymatic Assay for human Sirtuin 1 (SIRT1) (AID 2283219). The method, boiled down: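 Cell-free recombinant SIRT1 with a fluorescent substrate; substrate and product separated by electrophoretic mobility shift and read by fluorescence intensity, 1 h after dosing. Primary screen at 25 uM in duplicate; hits re-run in concentration-response up to 50 uM, relative to DMSO.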
Sequence of human Sirtuin 1 (SIRT1), SIRT1 (gene 23411) (Q96EB6 whole entry, looked up): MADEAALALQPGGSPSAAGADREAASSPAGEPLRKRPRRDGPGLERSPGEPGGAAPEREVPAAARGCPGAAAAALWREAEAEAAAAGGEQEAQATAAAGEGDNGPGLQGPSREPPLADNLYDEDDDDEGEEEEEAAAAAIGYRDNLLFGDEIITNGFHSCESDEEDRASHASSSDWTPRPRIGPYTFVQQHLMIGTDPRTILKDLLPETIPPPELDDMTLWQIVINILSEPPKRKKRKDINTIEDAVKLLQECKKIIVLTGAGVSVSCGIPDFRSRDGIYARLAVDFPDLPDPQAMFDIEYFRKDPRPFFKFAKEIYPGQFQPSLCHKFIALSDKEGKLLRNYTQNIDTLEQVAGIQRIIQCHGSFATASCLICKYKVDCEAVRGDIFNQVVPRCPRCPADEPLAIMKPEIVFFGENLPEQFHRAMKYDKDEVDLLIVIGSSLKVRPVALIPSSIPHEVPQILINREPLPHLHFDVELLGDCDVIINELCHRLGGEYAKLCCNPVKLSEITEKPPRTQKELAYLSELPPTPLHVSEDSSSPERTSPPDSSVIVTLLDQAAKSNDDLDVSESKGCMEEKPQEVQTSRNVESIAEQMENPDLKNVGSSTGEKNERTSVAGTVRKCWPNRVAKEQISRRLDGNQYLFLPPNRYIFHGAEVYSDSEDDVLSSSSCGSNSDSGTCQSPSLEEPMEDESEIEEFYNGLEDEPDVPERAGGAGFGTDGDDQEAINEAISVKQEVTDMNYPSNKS

For assay [15], the target named is human Sirtuin 3 (SIRT3), SIRT3 (gene 23410) (UniProt Q9NTG7). In words: NVS_ENZ_hSIRT3: NovaScreen (NVS) Enzymatic Assay for human Sirtuin 3 (SIRT3) (AID 2283222). The method, boiled down:
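Cell-free enzyme assay with recombinant protein and fluorescent substrate, product separated by electrophoretic mobility shift; read 1 hour after dosing. Screened in duplicate at 25 uM, then singleton concentration-response up to 50 uM; loss of signal versus DMSO.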

The target of assay [16] is human SRC Proto-Oncogene, Non-receptor Tyrosine Kinase (SRC), SRC (gene 6714) (UniProt P12931). In words: NVS_ENZ_hSRC: NovaScreen (NVS) Enzymatic Assay for human SRC Proto-Oncogene, Non-receptor Tyrosine Kinase (SRC) (AID 2283223). The method in brief: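 Compounds passing 30% inhibition at 25 uM (duplicate) were titrated to a top concentration of 50 uM. Enzyme activity read by fluorescence with mobility-shift substrate/product separation after 1 h; DMSO baseline.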
Sequence of human SRC Proto-Oncogene, Non-receptor Tyrosine Kinase (SRC), SRC (gene 6714) (P12931 whole entry, looked up): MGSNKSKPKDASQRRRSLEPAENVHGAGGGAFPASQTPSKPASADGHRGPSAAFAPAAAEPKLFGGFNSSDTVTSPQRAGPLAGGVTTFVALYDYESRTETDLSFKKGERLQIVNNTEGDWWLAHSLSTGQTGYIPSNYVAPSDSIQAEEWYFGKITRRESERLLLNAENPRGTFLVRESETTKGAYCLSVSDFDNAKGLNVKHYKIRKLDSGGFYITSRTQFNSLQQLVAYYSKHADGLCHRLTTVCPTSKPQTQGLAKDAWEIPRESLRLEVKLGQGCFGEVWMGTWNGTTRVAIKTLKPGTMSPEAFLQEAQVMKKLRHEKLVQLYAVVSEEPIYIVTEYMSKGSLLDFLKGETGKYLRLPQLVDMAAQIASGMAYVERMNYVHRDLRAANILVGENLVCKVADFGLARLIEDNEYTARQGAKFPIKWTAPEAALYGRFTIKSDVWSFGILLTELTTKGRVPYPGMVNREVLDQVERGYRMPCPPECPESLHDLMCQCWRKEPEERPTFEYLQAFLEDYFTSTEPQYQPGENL

The target of assay [17] is Serine/threonine-protein phosphatase PP1-alpha catalytic subunit (Homo sapiens) (UniProt P62136). The assay is described as follows: NVS_ENZ_hPPP1CA: NovaScreen (NVS) Enzymatic Assay for human Protein Phosphatase 1 Aatalytic subunit Alpha (PPP1CA) (AID 2283200). The method, boiled down:
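Chemicals were first screened in duplicate at 25 uM, and those passing threshold (e.g. 30% inhibition) were run as concentration series to 50 uM. Cell-free recombinant protein, 1.33 h read, fluorescent substrate/product mobility-shift detection, normalised to DMSO.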

Structures are written as SMILES. Records with an inconclusive call do not appear. Calls of active or inactive are those of the source. How the source made its calls: active means hit-call score of the fitted dose curve at least 0.9, where 1 is the maximum; inconclusive means response in the unintended direction; inactive means score below 0.9.

`CCCCCCCCCCCCOS(=O)(=O)O`: the AC50 in assay [1] was 42.4 µM (active); in assay [2], 22.7 µM (active); in assay [3], 38.4 µM (active); in assay [4], 11.9 µM (active); in [5], 46.3 µM (active); in assay [7], 10.7 µM (active). Also, the AC50 is 16.8 µM (active) in assay [8]; 25 µM (active) in assay [9]; 7.45 µM (active) in assay [10]; 25 µM (active) in assay [12]; 25 µM (active) in assay [13]. Also, the result in assay [6], in [11], in assay [14], in [15] and in [16] was inactive.
For the compound `O=C1NS(=O)(=O)c2ccccc21`, in assay [1], the call was inactive.
Turning to `CC(=O)Nc1ccc(O)cc1`, the compound was called inactive in assay [17].
For the compound `CCCCCC(C)OC(=O)COc1ccc(Cl)c2cccnc12` (configuration not stated), the compound was called inactive in assay [4].
`OCC(CO)(CBr)CBr`: in assay [8], the result was inactive.
In the case of `CCCCC(CC)C(=O)O` (configuration not stated), the result in assay [9] was inactive.
For `Cc1[nH]nc2c1N=C(c1ccccc1Cl)c1cc([N+](=O)[O-])ccc1N2`, the AC50 in assay [16] is 23.1 µM (active).
